A number with no mark means an inactive call. Results filed as inconclusive are left out. Calls of active or inactive are those of the source. Unless noted, calls come from the whole dose curve.

This is an account of results in PubChem BioAssay (Tox21).

A short description of experiment [1]: Nuclear factor erythroid 2-related factor 2/antioxidant responsive element (Nrf2/ARE) small molecule agonists: qHTS cell viability counter screen in human keratinocytes (AID 1919968; active = well fitted curve in the direction sought with a large enough effect in the repeat runs; an effect the other way counts as inactive or inconclusive; note: nearly all actives have a fitted effect of over 55% in size). The gist of the method: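 HaCaT ARE reporter line, 1,500 cells/well; 5 h settle, 37 C/5% CO2; cpd in DMSO pinned; 23 h exposure; CellTiter-Fluor, 1 h; fluorescence.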
Background: Quantitative high-throughput screening tests each substance at several concentrations.

Experiment [2] is described as follows: Nuclear factor erythroid 2-related factor 2/antioxidant responsive element (Nrf2/ARE) small molecule agonists: luciferase reporter gene qHTS assay in human keratinocytes (AID 1919969). Note: nearly all actives have a fitted effect of over 35% in size. Note: potency is the fitted concentration of half-maximal effect. A general note: Reporter assays use an easily measured gene product as a stand-in for the process of interest.
Experiment [3] concerns the target Gonadotropin-releasing hormone receptor (Homo sapiens) (UniProt P30968). Description: Human gonadotropin-releasing hormone receptor (GnRHR) small molecule agonists, calcium flux assay in GnRHR-HEK293 cells (AID 1920063). Note: nearly all actives have a fitted effect of over 35% in size. The gist of the method:
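GnRHR-HEK293, 1500 cells/well, 18 h 37 C/5% CO2; Ca dye 1 h 37 C; cpd pinned (DMSO), agonist mode; kinetic FL 480/540, 3 min, 1 s reads; 15 conc, n=3.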
A general note: A change in cytosolic calcium serves as a functional read-out for many receptors and channels.

The target of experiment [4] is KiSS-1 receptor (Homo sapiens) (UniProt Q969F8). Description: Human kisspeptin (KISS1R) small molecule agonists, calcium flux assay in KISS1R-HEK293 cells (AID 1920064; active = well fitted curve in the direction sought with a large enough effect in the repeat runs; an effect the other way counts as inactive or inconclusive). The gist of the method:
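Stable human KISS1R HEK293 line; 18 h plating, 37 C/5% CO2; calcium dye 1 h 37 C; compound pin transfer; kinetic fluorescence Ex/Em 480/540, 3 min.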

Experiment [5] can be described thus: G protein-coupled receptor (GPCR) small molecule agonists, calcium flux assay: HEK293 wild type cell line counter screen (AID 1920065). The gist of the method:
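Kinetic fluorescence at Ex/Em 480/540, recorded every second over 3 min, served as the read-out after compound addition. Each compound was tested at 15 concentrations in triplicate on cells pre-loaded with calcium dye for 1 h.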

A short description of experiment [6]: p53 small molecule agonists, cell-based qHTS assay with human liver microsomes (AID 1963577). The gist of the method: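 Fluorescence of the beta-lactamase reporter in p53RE-bla cells, detected with LiveBLAzer substrate (2 h, room temperature, dark), served as the read-out after 16 h compound exposure at 37 C with human liver microsomes and NADPH, each 0.5 mg/mL final.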

Experiment [7] is described as follows: p53 small molecule agonists, cell-based qHTS assay with rat liver microsomes (AID 1963578). An outline of the steps:
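Cells carrying a p53 response element–beta-lactamase reporter were plated and rested 5 h, then dosed with compound in DMSO plus rat liver microsomes and NADPH, each at 0.5 mg/mL final. After 16 h at 37 C, LiveBLAzer substrate was added for 2 h.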

Experiment [8] in a line: p53 small molecule agonists, cell-based qHTS assay with human liver microsomes: qHTS cell viability counter screen (AID 1963579). Note: nearly all actives have a fitted effect of over 45% in size. The gist of the method: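 Cytotoxicity counter screen: p53RE-bla, 4,000 cells/well; 5 h settle, 37 C/5% CO2; cpd + HLM 0.5 mg/mL + NADPH 0.5 mg/mL (final); 16 h, 37 C; CellTiter-Glo, 30 min RT, luminescence.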
A short description of experiment [9]: p53 small molecule agonists, cell-based qHTS assay with rat liver microsomes: qHTS cell viability counter screen (AID 1963580). Note: nearly all actives have a fitted effect of over 45% in size. The gist of the method: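 Intracellular ATP, by CellTiter-Glo luminescence, defines viability. HCT-116 p53RE-bla cells, 4,000 per well, were compound-treated in the presence of rat liver microsomes and NADPH for 16 h at 37 C.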
The nature of experiment [10]: p53 small molecule agonists, cell-based qHTS assay: qHTS cell viability counter screen (AID 1963581). Note: nearly all actives have a fitted effect of over 45% in size. The gist of the method: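 HCT-116 p53RE-bla cells, 4,000/well, plated 5 h before compound pin transfer; 16 h at 37 C; bla substrate 2 h RT; then CellTiter-Glo, 30 min RT, luminescence.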
A short description of experiment [11]: p53 small molecule agonists, cell-based qHTS assay (AID 1963582; active = well fitted activation curve with a large enough effect in the signal ratio in the repeat runs, not every such curve was filed as active; the % refers to the signal ratio). An outline of the steps:
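Reporter line: p53RE-bla. Pre-incubation 5 h, 37 C, 5% CO2; compound (DMSO, pin tool) 16 h, 37 C; B/G FRET substrate 2 h RT; fluorescence intensity read.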

The target of experiment [12] is 5-hydroxytryptamine receptor 2A (Homo sapiens) (UniProt P28223). The experiment is described as follows: 5-hydroxytryptamine receptor 2A (HTR2A) small molecule antagonists, cell-based qHTS assay (AID 1963586). Note: nearly all actives have a fitted effect of over 45% in size. An outline of the steps:
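Antagonist-mode intracellular calcium assay: DOI (4 nM) added after 5 min compound pre-incubation at room temperature to dye-loaded HTR2A-CHO cells. Fluorescence followed for 3 min, sampled every second.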

Experiment [13] deals with Muscarinic acetylcholine receptor M1 (Homo sapiens) (UniProt P11229). The experiment is described as follows: Cholinergic receptor muscarinic 1 (CHRM1) small molecule antagonists, cell-based qHTS assay (AID 1963588). Note: nearly all actives have a fitted effect of over 40% in size. The gist of the method:
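CHRM1-CHO calcium-flux assay, antagonist mode. Cells were seeded 18 h, dye-loaded 1 h at 37 C and given compound for 5 min at RT, then acetylcholine was added at 50nM. FDSS fluorescence was read 3 min; 15 concentrations, three runs.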

The nature of experiment [14]: cAMP Responsive Elements (CRE) small molecule agonists, cell-based qHTS assay (AID 1963590). The gist of the method:
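HEK 293T CRE-bla, 2,000 cells/well, 18 h preincubation 37 C/5% CO2; cpds (DMSO) pinned, 3 h; LiveBLAzer B/G FRET substrate, 2 h RT.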

The nature of experiment [15]: cAMP Responsive Elements (CRE) small molecule antagonists, cell-based qHTS assay (AID 1963591; active = well fitted inhibition curve with a large enough effect in the signal ratio in the repeat runs, not every such curve was filed as active; the % refers to the signal ratio). The gist of the method:
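Beta-lactamase reporter read by FRET substrate (LiveBLAzer B/G) after 2 h at room temperature. CRE-bla HEK293T cells had received compound plus 0.25 uM (final) NKH477 for 3 h at 37 °C.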

Experiment [16] has as its target Beta-2 adrenergic receptor (Homo sapiens) (UniProt P07550). The experiment is described as follows: Adrenergic beta2 receptor (ADRB2) small molecule antagonists, cell-based qHTS assay (AID 1963592). Note: series mostly up to about 92 µM; nearly all actives have a fitted effect of over 50% in size. An outline of the steps: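 Cells (CHO, stable ADRB2 overexpression) incubated 18-20hr at 37C; compounds added from DMSO; agonist mix (1nM isoproterenol, 100uM IBMX, 25uM Ro-20-1724) added; 0.5hr RT; d2-cAMP and anti-cAMP-cryptate added; 1hr RT; 665/615 nm read.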

The target in experiment [17] is D(2) dopamine receptor (Homo sapiens) (UniProt P14416). Description: Dopamine D2 receptor (DRD2) small molecule agonists, cell-based qHTS assay (AID 1963594). Note: nearly all actives have a fitted effect of over 35% in size. The gist of the method: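 cAMP accumulation in DRD2-HEK293 cells measured by HTRF after 1 h detection; compounds added 10 min before NKH477 (200nM […]) forskolin-analogue stimulation, 30 min at room temperature, with Ro20-1724 present at 0.1 mM final.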

Experiment [18] shares this target. Description: Dopamine D2 receptor (DRD2) small molecule antagonists, cell-based qHTS assay (AID 1963595; active = well fitted inhibition curve with a large enough effect in the signal ratio in the repeat runs, with a control signal flat; the % refers to the signal ratio). An outline of the steps:
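HEK293 cells stably expressing DRD2, preincubated with 0.1 mM Ro20-1724 and compounds 10 min, were stimulated with 200 nM NKH477 plus 12 nM quinpirole for 30 min at room temperature; cAMP measured by HTRF (665/620 nm).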

Experiment [19] concerns the target 5-hydroxytryptamine receptor 2A (Homo sapiens) (UniProt P28223). The experiment is described as follows: 5-hydroxytryptamine receptor 2A (HTR2A) small molecule agonists, cell-based qHTS assay (AID 1963587). Note: nearly all actives have a fitted effect of over 30% in size. An outline of the steps:
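Kinetic calcium-flux fluorescence (2 min, 1 sec intervals) after compound addition in agonist mode. HTR2A-CHO cells were cultured 18 h, then dye-loaded 1 h at 37 C.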

In experiment [20] the target is Muscarinic acetylcholine receptor M1 (Homo sapiens) (UniProt P11229). The experiment is described as follows: Cholinergic receptor muscarinic 1 (CHRM1) small molecule agonists, cell-based qHTS assay (AID 1963589). Note: nearly all actives have a fitted effect of over 35% in size. An outline of the steps:
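Human M1 in stable CHO line; 18 h plating, 1 h dye load 37 C; cpd added (agonist mode); Ca2+ fluorescence kinetic read, 1 s intervals; 15 conc, 3 runs.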
% is set by controls: 0 for no effect and ±100 for the full control effect.

Gonadotropin-releasing hormone receptor (Homo sapiens), sequence (P30968 whole entry, looked up): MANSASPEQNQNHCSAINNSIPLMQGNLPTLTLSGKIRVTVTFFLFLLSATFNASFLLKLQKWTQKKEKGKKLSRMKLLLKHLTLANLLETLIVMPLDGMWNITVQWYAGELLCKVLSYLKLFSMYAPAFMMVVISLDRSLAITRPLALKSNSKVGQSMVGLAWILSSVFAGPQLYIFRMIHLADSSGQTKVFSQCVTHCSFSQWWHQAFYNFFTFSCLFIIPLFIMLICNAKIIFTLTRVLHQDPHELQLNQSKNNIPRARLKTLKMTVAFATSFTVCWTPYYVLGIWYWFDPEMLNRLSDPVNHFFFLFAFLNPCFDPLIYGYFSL
KiSS-1 receptor (Homo sapiens), sequence (Q969F8 whole entry, looked up): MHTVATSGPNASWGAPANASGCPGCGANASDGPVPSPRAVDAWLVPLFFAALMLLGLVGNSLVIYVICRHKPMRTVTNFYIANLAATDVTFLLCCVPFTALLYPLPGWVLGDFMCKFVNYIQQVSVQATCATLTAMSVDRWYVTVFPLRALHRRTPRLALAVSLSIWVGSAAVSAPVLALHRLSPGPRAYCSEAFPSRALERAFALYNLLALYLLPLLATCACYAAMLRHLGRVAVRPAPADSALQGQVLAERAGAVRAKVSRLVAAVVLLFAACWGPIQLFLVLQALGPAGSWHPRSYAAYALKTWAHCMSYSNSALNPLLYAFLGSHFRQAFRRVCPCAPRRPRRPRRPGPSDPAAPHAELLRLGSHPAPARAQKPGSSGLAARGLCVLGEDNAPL
D(2) dopamine receptor (Homo sapiens), sequence (P14416 whole entry, looked up): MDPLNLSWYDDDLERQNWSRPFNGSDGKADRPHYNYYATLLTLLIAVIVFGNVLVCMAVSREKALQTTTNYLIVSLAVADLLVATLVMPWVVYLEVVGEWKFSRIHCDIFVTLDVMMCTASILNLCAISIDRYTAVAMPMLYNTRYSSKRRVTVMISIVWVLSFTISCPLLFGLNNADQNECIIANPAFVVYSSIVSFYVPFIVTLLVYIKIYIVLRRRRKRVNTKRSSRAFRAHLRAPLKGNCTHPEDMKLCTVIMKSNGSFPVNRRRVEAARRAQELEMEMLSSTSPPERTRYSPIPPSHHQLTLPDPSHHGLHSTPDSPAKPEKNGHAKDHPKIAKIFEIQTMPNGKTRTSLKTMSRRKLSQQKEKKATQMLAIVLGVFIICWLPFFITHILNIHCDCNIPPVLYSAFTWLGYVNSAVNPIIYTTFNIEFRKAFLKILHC
Muscarinic acetylcholine receptor M1 (Homo sapiens), sequence (P11229 whole entry, looked up): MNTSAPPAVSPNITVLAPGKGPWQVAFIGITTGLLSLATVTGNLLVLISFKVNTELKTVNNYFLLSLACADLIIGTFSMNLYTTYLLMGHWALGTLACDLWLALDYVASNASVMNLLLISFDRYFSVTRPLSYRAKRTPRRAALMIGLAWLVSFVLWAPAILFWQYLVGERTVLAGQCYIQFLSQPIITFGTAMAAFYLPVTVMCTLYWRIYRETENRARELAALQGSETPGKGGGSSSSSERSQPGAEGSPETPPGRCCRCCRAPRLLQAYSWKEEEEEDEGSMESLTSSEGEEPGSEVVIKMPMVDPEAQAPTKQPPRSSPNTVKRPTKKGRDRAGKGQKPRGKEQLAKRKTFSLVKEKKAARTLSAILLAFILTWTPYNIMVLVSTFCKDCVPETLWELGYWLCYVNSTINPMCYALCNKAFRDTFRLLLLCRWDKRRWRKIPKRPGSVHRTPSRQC
Beta-2 adrenergic receptor (Homo sapiens), sequence (P07550 whole entry, looked up): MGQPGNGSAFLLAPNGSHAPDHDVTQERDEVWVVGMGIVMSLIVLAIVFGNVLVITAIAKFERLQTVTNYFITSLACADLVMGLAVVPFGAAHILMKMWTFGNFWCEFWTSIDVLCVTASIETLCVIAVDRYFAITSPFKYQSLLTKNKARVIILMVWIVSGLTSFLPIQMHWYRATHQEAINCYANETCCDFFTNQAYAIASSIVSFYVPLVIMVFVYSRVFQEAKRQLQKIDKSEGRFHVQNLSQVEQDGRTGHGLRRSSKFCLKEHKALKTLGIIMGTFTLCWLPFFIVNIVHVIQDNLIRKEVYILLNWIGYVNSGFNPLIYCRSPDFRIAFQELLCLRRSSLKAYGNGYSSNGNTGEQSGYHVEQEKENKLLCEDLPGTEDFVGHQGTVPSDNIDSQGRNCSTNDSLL
5-hydroxytryptamine receptor 2A (Homo sapiens), sequence (P28223 whole entry, looked up): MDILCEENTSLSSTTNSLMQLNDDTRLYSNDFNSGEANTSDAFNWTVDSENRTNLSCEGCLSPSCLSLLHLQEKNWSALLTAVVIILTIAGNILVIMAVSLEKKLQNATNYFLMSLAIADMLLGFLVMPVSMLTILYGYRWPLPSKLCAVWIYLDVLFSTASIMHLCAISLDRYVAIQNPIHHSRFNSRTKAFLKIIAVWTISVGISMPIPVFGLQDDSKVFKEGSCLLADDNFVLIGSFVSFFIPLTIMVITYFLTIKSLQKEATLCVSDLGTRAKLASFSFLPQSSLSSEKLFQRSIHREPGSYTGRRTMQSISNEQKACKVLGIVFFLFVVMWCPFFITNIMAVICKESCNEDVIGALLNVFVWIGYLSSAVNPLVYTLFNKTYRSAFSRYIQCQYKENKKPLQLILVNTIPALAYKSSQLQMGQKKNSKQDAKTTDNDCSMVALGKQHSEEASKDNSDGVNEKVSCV

For the compound `CCCCCCCCCCCCCl`, the Potency result in experiment [1], in [2], in experiment [3], in [4], in [5] and in [6] was “inactive” throughout. Moreover, the Potency entry in [7], in experiment [8], in [9], in [10], in [11] and in experiment [12] was “inactive” each time. Further, the Potency entry in [13], in [14], in [15], in experiment [16], in experiment [17] and in experiment [18] was “inactive” in each case.

For `O=C(Cl)C(Cl)Cl`, the Potency entry in experiment [1], in experiment [2], in [3], in experiment [4], in [5] and in [6] was “inactive” in each case. Besides, the Potency result in experiment [7], in [8], in [9], in experiment [10], in experiment [11] and in experiment [12] was “inactive” each time. In addition, the Potency entry in experiment [19], in experiment [13], in [14], in experiment [15], in experiment [16] and in experiment [17] was “inactive” in each case. In addition, in experiment [18], the Potency entry was “inactive”.

With `Brc1c(Br)c(Br)c(Oc2c(Br)c(Br)c(Br)c(Br)c2Br)c(Br)c1Br`, the activity change, negative = cytotoxicity in experiment [1] was -0.108% [at 19 µM]; in [8], 1.7% [at 13.5 µM]; in [9] it was 4.17% [at 13.5 µM]; in experiment [10], 13.8% [at 13.5 µM]. For the same compound, in experiment [2], the activity, positive = activation was -3.66% [at 19 µM]. Besides, the activity change in [3] was -0.419% [at 11.8 µM, active compounds read high]. For the same compound, the activation in experiment [4] is -2.44% [at 15.8 µM]; in experiment [5], 1.15% [at 11.8 µM]; in experiment [6], -0.0858% [at 13.5 µM]; in experiment [7], 0.633% [at 13.6 µM]; in experiment [11] it was 0.0757% [at 13.5 µM]; in experiment [19], 1.53% [at 15.9 µM]. For the same compound, the activation in [14] was 0.588% [at 19 µM]; in [17], 4.7% [at 19 µM]. Besides, the activity, negative = inhibition is 9.26% [at 12.7 µM] in [12] and -22.2% [at 12.6 µM] in [13]. For the same compound, the activity change, negative = inhibition in experiment [15] was -8.08% [at 18.9 µM]; in [16], 1.07% [at 19 µM]; in experiment [18], 0.371% [at 18.9 µM].

With `CCC1(c2ccccc2)CCC(=O)NC1=O` (configuration not stated), the Potency entry in experiment [1], in experiment [2], in [3], in experiment [4], in experiment [5] and in experiment [6] was “inactive” each time. Further, the Potency result in experiment [7], in [8], in experiment [9], in experiment [10], in [11] and in experiment [12] was “inactive” in each case. The Potency result in [13], in [20], in experiment [14], in [15], in experiment [16] and in [17] was “inactive” each time. Moreover, the Potency entry in experiment [18] is “inactive”.

On to `CCCCCCCCSC(=O)Oc1cc(Cl)nnc1-c1ccccc1`, for which the Potency result in experiment [1], in [2], in experiment [3], in experiment [4], in [5] and in experiment [6] was “inactive” each time. For the same compound, the Potency result in experiment [7], in experiment [8], in experiment [9], in experiment [10], in experiment [11] and in experiment [12] was “inactive” in each case. Besides, the Potency entry in experiment [19], in [13], in experiment [14], in experiment [15], in [16] and in experiment [17] was “inactive” throughout. In addition, the Potency result in [18] was “inactive”.

In the case of `C=CC(C)=O`, the Potency entry in experiment [1], in [3], in experiment [4], in experiment [5], in experiment [6] and in experiment [7] was “inactive” throughout. For the same compound, the Potency entry in [8], in [9], in experiment [10], in experiment [11], in [12] and in [19] was “inactive” each time. The Potency result in experiment [13], in experiment [14], in [15], in experiment [16], in experiment [17] and in [18] was “inactive” in each case. Further, in [2], the Potency is 5.97 µM (active).

Consider `C[C@H]1O[C@H](OC2[C@@H](O)[C@@H](O)C(O)[C@H](O)[C@H]2O)[C@@H](N)C[C@@H]1N=C(N)C(=O)O` (some centres not stated), for which the Potency result in experiment [1], in experiment [2], in experiment [3], in experiment [4], in experiment [5] and in experiment [6] was “inactive” each time. Also, the Potency entry in experiment [7], in experiment [8], in experiment [9], in experiment [10], in [11] and in experiment [12] was “inactive” each time. Further, the Potency result in [13], in [20], in [14], in [15], in experiment [16] and in [17] was “inactive” in each case. The Potency entry in experiment [18] is “inactive”.
